The campaign covered roughly 16,000 compounds. About 5,800 (36%) were called active. Not shown: some 23% with an inconclusive outcome. The call rests on the fitted dose curve; in most records, active means well fitted curve in the direction sought with a large enough effect; inconclusive means small, poorly fitted or top-dose-only effect, or effect the other way; inactive means no such curve, though single readings can be large or run the other way. The list shows a part of the results. Peptide text beside a SMILES is read from it. * marks the point of attachment. PhAc = O=C(Cc1ccccc1)*; OBn = c1ccc(CO*)cc1
target: Cytochrome P450 2C19 (Homo sapiens) (UniProt P33261); assay: Cytochrome panel assay with activity outcomes; settings: recombinant CYP, pro-luciferin dealkylation, luminescence, p450-cyp2c19; series mostly up to 57.1 µM
Sequence (P33261 whole entry, looked up): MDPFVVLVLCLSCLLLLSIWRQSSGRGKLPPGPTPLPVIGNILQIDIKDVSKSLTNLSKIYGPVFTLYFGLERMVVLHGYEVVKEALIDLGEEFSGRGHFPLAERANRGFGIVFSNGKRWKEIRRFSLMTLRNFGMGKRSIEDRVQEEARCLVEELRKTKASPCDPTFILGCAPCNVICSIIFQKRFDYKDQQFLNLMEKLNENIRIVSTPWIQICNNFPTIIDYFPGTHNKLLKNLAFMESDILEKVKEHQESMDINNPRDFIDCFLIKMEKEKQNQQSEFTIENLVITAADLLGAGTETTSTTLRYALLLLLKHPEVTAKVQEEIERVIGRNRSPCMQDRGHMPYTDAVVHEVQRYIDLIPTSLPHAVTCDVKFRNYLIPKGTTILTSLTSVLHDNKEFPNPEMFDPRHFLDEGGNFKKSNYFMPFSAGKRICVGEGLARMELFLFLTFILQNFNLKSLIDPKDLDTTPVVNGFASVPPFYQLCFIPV
On the % scale 0 is the no-effect control and ±100 the full control effect.

SMILES	AC50	activity, negative = inhibition
COc1ccc(-c2nc3cnc(Oc4cccc(Cl)c4)nc3n(C[C@H]3CCCO3)c2=O)cc1	inactive	
CSc1nc2c(c(=O)[nH]1)C(c1ccncc1)C(C(=O)OC(C)C)=C(C)N2 (stereo not drawn)	1.12 µM (active)	
O=C(Oc1ccccc1)N1CCC2(CC1)CN(c1ccccn1)C2	inactive	
O=C(c1ccccc1)c1c[nH]c(C(=O)NCc2cccnc2)c1	14.1 µM (active)	
CSc1nc(C)cc(Nc2ccc(O)c(CN3CCOCC3)c2)n1		52.5% [at 11.4 µM] (inactive)
Cc1cc2nc(CCN(C(=S)NCC(C)C)C3CCCC3)[nH]c2cc1C	2.24 µM (active)	
O=C(CSc1nccn1-c1ccccc1)c1ccc(Cl)cc1	0.447 µM (active)	
COCCNc1nc(-c2ccc(N(C)C)cc2)nc2ccccc12	15.8 µM (active)	
COC(=O)C/C=C1\c2ccccc2[C@H](OC)[C@H]1C		23.9% [at 11.4 µM] (inactive)
Oc1cc2c(cc1O)[C@H](c1ccccc1)CNCC2	inactive	
c1ccc(-n2cnc3cc(NCc4cccs4)ccc32)cc1	2.82 µM (active)	
CC1CSc2nc3sc4c(c3c(=O)n21)CCCC4 (stereo not drawn)	15.8 µM (active)	
O=C(O)[C@H]1CN(CCCP(=O)(O)O)CCN1	inactive	
c1ccc(NN(Cc2cnccn2)c2ccccc2)cc1	2 µM (active)	
CCCC/C=C/C(NC(=O)c1ccccc1)c1ccccc1 (stereo not drawn)	7.94 µM (active)	
CCOC(=O)N/N=C1/C[C@@H](O)[C@@H](O)[C@@H]2[C@@H]3C(=O)N(Cc4ccccc4)C(=O)[C@H]3CC[C@@H]12		11.9% [at 11.4 µM] (inactive)
COC(=O)[C@@]1(Cc2ccc(OC)cc2)[C@H]2c3cc(C(=O)N4CCCC4)n(CCCNc4ncc(C(F)(F)F)cc4Cl)c3C[C@H]2CN1C(=O)c1ccccc1	3.16 µM (active)	
O=C(CCn1nc(-c2ccc(Cl)cc2)ccc1=O)NCc1ccccn1	inactive	
CC1=C(C(N)=O)C(c2ccccn2)n2nc(SCc3ccccc3Cl)nc2N1 (stereo not drawn)	inactive	
COc1ccc(C(=O)Nc2cc(Cl)ccc2OC(=O)c2ccc(OC)cc2)cc1	3.55 µM (active)	
COc1cccc(Cn2c(=O)c(CCc3ccccc3)nc3cnc(OC)nc32)c1	15.8 µM (active)	

SMILES	AC50	activity, negative = inhibition
Oc1[nH]c2ccccc2c1/C=N/c1nccs1	14.1 µM (active)	
COc1ccc(C2Nc3ccccc3C(=O)N2Cc2ccco2)cc1COc1ccc([N+](=O)[O-])cc1 (stereo not drawn)	2.51 µM (active)	
COc1ccc2c(c1)N(C[C@@H](C)CN(C)C)c1ccccc1S2	inactive	
O=C(NCCN1CCOCC1)c1ccc2ccccc2c1	7.94 µM (active)	
CCOC(=O)c1c(-c2ccccc2)csc1NC(=O)c1cccc(N2C(=O)CCC2=O)c1	3.55 µM (active)	
O=C(CNC(=O)Cc1ccccc1)NCC(=O)OCc1ccccc1 (PhAc-Gly-Gly-OBn)	inactive	
COc1cccc(Cn2c(=O)c(-c3ccc(Cl)cc3)nc3cnc(N4CCN(C)CC4)nc32)c1	inactive	
CC(=O)Nc1cccc(N2C(=O)CCC2=O)c1	inactive	
O=S(=O)(N/N=C\c1ccc2c(c1)OCO2)c1ccc(Cl)cc1	0.794 µM (active)	
Cc1sc2ccccc2[n+]1CCC(C)S(=O)(=O)[O-] (stereo not drawn)	inactive	
CCN1C(=O)C(CC(=O)Nc2ccc(OC)cc2)N(Cc2cccs2)C1=S (stereo not drawn)	0.355 µM (active)	
CCN(CC)c1nc(Nc2ccccc2)nc(Oc2ccc(C(=O)OC)cc2)n1	7.94 µM (active)	
Cc1ccc(OCC(=O)N2CCN(c3ccc([N+](=O)[O-])c(N4CCOCC4)c3)CC2)cc1	14.1 µM (active)	
CC1(C)[C@@H]2CC[C@@]1(CS(=O)(=O)Nc1ccccc1)C(=O)C2	2 µM (active)	
Cc1ccc(C2NC(c3ccc(C)cc3)C(C)C(=NO)C2C)cc1 (stereo not drawn)	0.562 µM (active)	
Cc1cc(C(F)(F)F)n2nc(-c3cnn(C)c3C(F)(F)F)c(Cl)c2n1	1.78 µM (active)	
CCOc1cc(CNCCCN2CCOCC2)cc(Br)c1OCC(=O)Nc1cccc(C(F)(F)F)c1	inactive	
Cc1cc(Cl)ccc1OCC(=O)NCc1ccncc1	1.26 µM (active)	
Cc1ccc(S(=O)(=O)c2cc3ccccc3oc2=Nc2ccc3c(c2)OCO3)cc1	4.47 µM (active)	
Cc1noc(C)c1C(=O)N1CCC[C@@]2(CCN(Cc3nccs3)C2)C1	inactive	
Cc1cccc(NC(=O)C23CCC(C)(C2Br)C3(C)C)c1 (stereo not drawn)	4.47 µM (active)	

SMILES	AC50	activity, negative = inhibition
C=C(C)c1cccc(C(C)(C)NC(=O)Nc2cc(C)ccc2OC)c1	3.98 µM (active)	
C[N+](C)(C)c1cc2c(nn1)Nc1ccccc1S2		-41.4% [at 11.4 µM] (inactive)
Cc1ccc(Oc2nnc(-c3ccccc3)cc2C#N)cc1	inactive	
Cc1cnc(CNc2ncncc2-c2ccccc2C#N)cn1	inactive	
S=C(S)O[C@@H]1C[C@@H]2C[C@H]1[C@@H]1CCC[C@H]21	15.8 µM (active)	
c1ccc(Nc2ncncc2-c2ccc3c(c2)OCO3)cc1	0.251 µM (active)	
O=C(Cc1csc(Nc2nc(=S)[nH]c3ccccc23)n1)NCc1cccc(Cl)c1	0.794 µM (active)	
COc1ccc(NC(=S)Nc2ccccc2)cc1	2 µM (active)	
O=S(=O)(Nc1ccc2oc(-c3ccccc3)nc2c1)c1ccccc1	0.631 µM (active)	
Cn1c(SCc2nc3ccccc3n2CCO)nc2ccccc21	6.31 µM (active)	
O=c1c(-c2ccccc2)c(O)c2cccc3c2n1CCC3	inactive	
CCN(CC)CCOC(=O)c1cc(Cl)c(N)cc1OC	inactive	
CCOc1ccc(C(=O)Nc2cnn(Cc3ccc(Cl)c(Cl)c3)c2)cc1	3.55 µM (active)	
C#C[C@H](N)CCC(=O)O	inactive	
CCN(c1ccccc1)S(=O)(=O)c1ccc(NC(=S)NC(=O)c2cccs2)cc1	3.98 µM (active)	
CCOC(=O)NNc1nncc2ccccc12	inactive	
COc1cc2c(cc1OC)C(C(=O)N1CCN(c3ccccn3)CC1)C(c1cccs1)N(C)C2=O (stereo not drawn)	inactive	
COCC(=O)N1CCC2(CC1)CCN(C(c1ccccc1)c1ccccc1)CC2	inactive	
O=C(C1=C(O)C(=O)N(Cc2ccco2)C1c1ccccc1)c1cccs1 (stereo not drawn)	inactive	
O=c1c2ccccc2nc2n1C(CSCc1cccc(C(F)(F)F)c1)CS2 (stereo not drawn)	0.251 µM (active)	
CN(Cc1ccco1)c1ncnc2ccc(-c3cccc(C#N)c3)cc12	6.31 µM (active)	

— PubChem BioAssay AID1851 (National Center for Advancing Translational Sciences (NCATS), 2009)
